B2AR arrestin – agonists driving beta-arrestin recruitment to human beta2-adrenergic receptor | actives 0.02% (n = 330,000) | Potency, µM (titrated, usually from 46.1 µM), inactives show top-dose activation, most hits filed as activators | AID 492947 | beta-arrestin recruitment to beta2AR, cell-based reporter | P07550;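 also: potency is read from the fitted curve at half-maximal effect; 0% = DMSO controls and full agonism = EC100 isoproterenol or metaproterenol; nearly all actives have a fitted effect of over 65% in size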
uPA surface inh – cell surface uPA generation inhibition; cell surface uPA generation assay, qHTS; actives 0.31% (n = 330,000); Potency, µM (highest dose often 38.3 µM), inactives show top-dose activity change, negative = inhibition, usual class: inhibitors; AID 540303; active = well fitted inhibition curve with a large enough effect; inconclusive = small, poorly fitted or top-dose-only effect; inactive = no such curve, though single readings can be large or run the other way; tested in mouse RAW 264.7 cells; also: potency is read from the fitted curve at half-maximal effect; % is scaled to controls: 0 for no effect and ±100 for the full control effect; nearly all actives have a fitted effect of over 55% in size
ClpP mod – qHTS Assay for Activators of ClpP; purified B. subtilis ClpP, FRET peptide cleavage, 20 min; Potency, µM (titrated, usually from 57.5 µM), for the others: top-dose activity change, negative = active; actives 1.9% (n = 340,000); ATP-dependent Clp protease proteolytic subunit (Bacillus subtilis (strain 168)), P80244; active = well fitted falling curve with a large enough effect; inconclusive = small, poorly fitted or top-dose-only effect; inactive = no such curve, though single readings can be large or run the other way; also: potency is read from the fitted curve at half-maximal effect; the source files actives as falling curves though it sought activators and does not explain the sign; nearly all actives have a fitted effect of over 65% in size
Target sequence (P80244 whole entry, looked up): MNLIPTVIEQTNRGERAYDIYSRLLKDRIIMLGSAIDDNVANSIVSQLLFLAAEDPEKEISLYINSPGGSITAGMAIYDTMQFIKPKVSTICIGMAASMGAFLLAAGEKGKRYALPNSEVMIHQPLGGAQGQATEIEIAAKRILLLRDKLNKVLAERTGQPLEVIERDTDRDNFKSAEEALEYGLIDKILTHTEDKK
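Purified B. subtilis ClpP, 10 microg/mL final in Tris/HCl pH8 with KCl, BSA, glycerol and Tween-20, cleaved an Abz/nitrotyrosine-quenched decapeptide. Fluorescence (ex 320, em 430) was read at 0 and 20 min at room temperature. Delta was normalized to 5.8 microM ADEP and DMSO/no-enzyme controls.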
p53 reactivator – restores transcriptional activity of mutant p53 | AID 504706 | Potency, µM (titrated, usually from 92.2 µM), for inactives: top-dose activity change, positive = activation, most hits filed as activators | H1299 p53-A138V BP100-luciferase reporter, luminescence, 24 h | actives 0.063% (n = 320,000); also: potency is read from the fitted curve at half-maximal effect; % of control where 0% means no effect; nearly all actives have a fitted effect of over 45% in size
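p53-null H1299 cells stably carrying temperature-sensitive p53-A138V and a BP100-luciferase reporter were pinned with compounds (4-point, 1:5 series) and held 24 hrs at 37 deg C. Luminescence was read 10 min after detection reagent.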
Giardia kill – Giardia lamblia killing. Giardia lamblia trophozoite viability. activity change, % at 7.66 µM, hits read low. actives 0.15% (n = 340,000); in the data active = activity change below about -80%; inconclusive = between about -30% and that limit;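 also: parasites exposed to compound for two days anaerobically before the ATP read; % is scaled to controls: 0 for no effect and ±100 for the full control effect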
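Media and compound were dispensed first, then trophozoites at 100 cells/well; plates sat 48 hrs at 37 deg C without oxygen before ATP luminescence reagent was added and read after 15-30 min at room temperature.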
Mito fusion yeast – mitochondrial division inhibition or fusion activation. actives 0.23% (n = 320,000). Potency, µM (top dose mostly 46.1 µM), without a hit: top-dose growth rescue (activation), usual class: activators. S. cerevisiae fusion-defective mutant growth rescue, CellTiterGlo 48 h; also: potency is read from the fitted curve at half-maximal effect; % of control where 0% means no effect; nearly all actives have a fitted effect of over 45% in size
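Growth-rescue viability read-out: after 48 h at the non-permissive 37C in glycerol/ethanol YPEG, yeast mitochondrial fusion mutants are measured by CellTiterGlo luminescence; compounds (23 nl pinned per well) restoring growth score as division inhibitors or fusion activators.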
Active calls of the source: *; ? = inconclusive; . = no result shown; ! = a repeat was not active. Most compounds without a hit are left out; they make up all but 2.1% or so of the library. Unless noted, calls follow the shape of the dose curve; as a rule, active = well fitted curve in the direction sought with a large enough effect; inconclusive = small, poorly fitted or top-dose-only effect, or another doubt; inactive = no such curve, though single readings can be large; an effect the other way counts as inactive or inconclusive.

SMILES	B2AR arrestin	uPA surface inh	ClpP mod	p53 reactivator	Giardia kill	Mito fusion yeast
C=Cc1ccc(CN2C(=O)N(c3ccc(CC)cc3)S(=O)(=O)c3ccccc32)cc1	.	.	-2.7%	.	.	.
COc1ccc(CNC(=O)c2cnc3sc(N4CCCC4)nn3c2=O)cc1OC	.	.	15.8µM*	.	.	.
Cc1ccc(-c2cc(N)n3nc(-c4ccc(C)cc4)cc3n2)cc1	-2.5%	2.4%	12.6µM*!	6.0%	-0.4	2.9%
CCOC(=O)c1cc(-c2ccc(C)cc2)nc2nc(SC)[nH]c(=O)c12	-1.3%	-7.1%	14.1µM*	1.9%	-7.4	-1.3%
Cc1ccccc1-c1nc2c3ccccc3nc(=S)n2[nH]1	10µM*	1.0%	-1.1%	5.0%	-23.2	-26.5%
CCC(C)Sc1oc(-c2ccco2)nc1S(=O)(=O)c1ccc(C)cc1 (configuration not stated)	.	.	-8.5%	.	.	.
CCc1ccc(-n2nc(CO)c(C(=O)NCc3ccccn3)n2)cc1	.	.	14.1µM*	.	.	.
CCN(CC)CCCNC(=O)Cn1c(-c2cccs2)cc2cc(Cl)ccc21	.	.	28.2µM*	.	.	.
N/C(=N\OC(=O)/C=C/c1ccccc1Cl)c1ccccn1	-0.2%	3.55µM*	-1.0%	25.7%	10.0	-6.7%
COc1c(C)cc(S(=O)(=O)NCCc2c(C)[nH]c3ccccc23)c(C)c1C	.	.	-1.0%	.	.	.
COc1ccc(NC(=O)c2cc(Cl)ccc2Cl)c([N+](=O)[O-])c1	-3.9%	1.8%	28.2µM*	-10.3%	12.8	2.3%
CC(=O)N1c2ccc(S(=O)(=O)NCCC(=O)N3CCCC(C)C3)cc2CC1C (configuration not stated)	0.0%	-4.9%	-0.8%	-1.7%	15.7	11.2µM*
COCCNc1nc(Oc2ccc(NC(C)=O)cc2)c2sc(-c3ccccc3)cc2n1	.	.	31.6µM*	.	.	.
O=c1[nH]c(/C=C/c2ccccn2)nc2ccccc12	-0.8%	?	-16.1%	11.2µM*	43.1	13.8%
Cc1nc(N2CCN(Cc3ccc4c(c3)OCO4)CC2)c2cc(-c3ccccc3)sc2n1	-0.1%	-6.1%	.	6.9%	19.7	5.9%
O=C(Cc1cccs1)NCCS(=O)(=O)N1CCN(c2ccccc2F)CC1	0.4%	3.16µM*	-6.0%	-2.8%	-3.6	3.1%
COc1cccc2cc(C(=O)NCC3CCCO3)c(=O)oc12 (configuration not stated)	0.0%	-2.0%	-1.0%	24.7%	-7.4	0.3%
CCOC(=O)C1(Cc2cccc(Cl)c2)CCCN(C(=O)c2cnn(CC)c2)C1 (configuration not stated)	0.2%	-6.9%	31.6µM*	.	2.3	-0.9%
CCOC(=O)C1CCCN(C(=O)Cn2ncc3c(C)n(Cc4ccccc4Cl)c(C)c3c2=O)C1 (configuration not stated)	.	.	-16.8%	.	.	.
COc1cccc(NC(=O)Cn2c(=O)n(-c3ccc(CC(=O)NCC4CCCO4)cc3)c(=O)c3ccccc32)c1 (configuration not stated)	.	.	-11.7%	.	.	.
CCCOc1ccc(OC(=O)c2cn(-c3ccc(OC)cc3)c(=O)c3ccccc23)cc1	.	.	-18.2%	.	.	.
N#Cc1cc(-c2cccc(Cl)c2)c[nH]c1=O	-0.1%	-0.1%	22.4µM*	4.4%	12.4	0.3%
O=C(c1ccc(CN2CCc3ccccc3C2)cc1)N1CCN(c2ccccc2)CC1	2.5%	-1.2%	31.6µM*	-1.3%	11.6	6.2%
COc1ccc(C2=NCCn3nc4cc(C(F)(F)F)ccc4c32)cc1	0.0%	-1.9%	0.6%	9.5%	-19.1	17.0%
Cc1cc(=O)oc2cc(Oc3ncccn3)ccc12	0.0%	-0.9%	31.6µM*	1.1%	-2.8	3.9%
Nc1ccc(/C=C/c2cc(Cl)nc3ccccc23)cc1	.	.	0.8%	.	.	.
CCOC(=O)CSc1nc(=O)n2cc(C)ccc2n1	0.1%	-0.5%	.	5.0%	-7.0	0.2%
